Screening results: PubChem, National Center for Advancing Translational Sciences (NCATS)
Rows were chosen to be rich in hits. Some 1.1% of all compounds tested hit in one or more screens of this group.
AmpC detergent – qHTS Inhibitors of AmpC Beta-Lactamase (assay with detergent); P00811; AmpC hydrolysis of nitrocefin, absorbance 480 nm, 0.01% Triton; Potency, µM (doses to about 114 µM), for the others: top-dose activity change, negative = inhibition, most hits filed as inhibitors; 0.041% of 370,000 active; AID 485294, 2010;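 further: 0% = no-compound wells and -100% = no-enzyme wells; nearly all actives have a fitted effect of over 25% in size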
Target sequence (P00811 whole entry, looked up): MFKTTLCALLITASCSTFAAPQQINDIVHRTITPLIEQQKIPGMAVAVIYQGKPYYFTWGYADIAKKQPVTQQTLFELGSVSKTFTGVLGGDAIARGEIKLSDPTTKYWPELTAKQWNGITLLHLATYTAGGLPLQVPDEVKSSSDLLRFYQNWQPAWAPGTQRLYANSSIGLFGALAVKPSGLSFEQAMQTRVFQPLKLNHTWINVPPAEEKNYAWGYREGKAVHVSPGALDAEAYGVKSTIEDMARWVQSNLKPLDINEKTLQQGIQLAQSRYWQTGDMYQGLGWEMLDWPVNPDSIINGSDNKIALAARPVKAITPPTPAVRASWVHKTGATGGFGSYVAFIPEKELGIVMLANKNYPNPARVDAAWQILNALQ
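20 mM phosphate pH 7.0 + 0.01% (detergent screen) or 0.0001% Triton X-100; 5.3 nM AmpC reagent; cpd preinc 15 min RT; nitrocefin (800 uM stock) to start; A480 q20 s × 4 min; Activity was normalised to no-enzyme and no-compound control wells.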
AmpC no deterg – qHTS Inhibitors of AmpC Beta-Lactamase (assay without detergent) | P00811 | AmpC nitrocefin hydrolysis, absorbance 480 nm, 0.0001% Triton | Potency, µM (top dose mostly 57.1 µM), without a hit: top-dose activity change, negative = inhibition, actives largely listed as inhibitors | 0.52% of 330,000 active;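 further: plate controls were no compound for no effect and no enzyme for full effect; nearly all actives have a fitted effect of over 20% in size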
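AmpC (5.3 nM in the dispensed reagent) in 20 mM phosphate pH 7.0 with 0.01% (detergent screen) or 0.0001% Triton X-100 was preincubated with compounds for 15 min at room temperature. Nitrocefin was then added from an 800 uM solution, and hydrolysis was followed at 480 nm.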
VACV Venus inh – qHTS for Stage-Specific Inhibitors of Vaccinia Orthopoxvirus: Venus Reporter Primary qHTS | 0.46% of 330,000 active | AID 720580, 2013 | Vaccinia virus Venus reporter expression, fluorescence | Potency, µM (highest dose often 36.5 µM), for inactives: top-dose activity change, negative = inhibition, hits mostly inhibitors; calls by dose curve; tested in A549 cells; further: nearly all actives have a fitted effect of over 30% in size
Vaccinia mCherry – qHTS for Stage-Specific Inhibitors of Vaccinia Orthopoxvirus: mCherry Reporter Primary qHTS; Vaccinia virus mCherry reporter infection, fluorescence; Potency, µM (titrated, usually from 36.5 µM), without a hit: at the top dose activity change, negative = inhibition, most hits filed as inhibitors; 0.63% of 310,000 active; AID 720579, 2013; calls by dose curve; tested in A549 cells; further: nearly all actives have a fitted effect of over 35% in size
* hit, by the source's call. Unless noted, the call rests on the fitted dose curve; in most records, active means well fitted curve in the direction sought with a large enough effect; inconclusive means small, poorly fitted or top-dose-only effect, or another doubt; inactive means no such curve, though single readings can be large; an effect the other way counts as inactive or inconclusive. Unless noted, on the % scale 0 is the no-effect control and ±100 the full control effect; potency means the concentration at half of the fitted maximal effect.

For CCOc1ccc(N2CC(NS(=O)(=O)c3cccs3)CC2=O)cc1 (stereo not drawn) the results were AmpC detergent inconclusive, AmpC no deterg -15%, VACV Venus inh -9% and Vaccinia mCherry 0%.
COCCNC(=S)Nc1ccc(N2CCOCC2)c(S(=O)(=O)Nc2ccccc2OC)c1 was read as AmpC detergent -1% and AmpC no deterg 10µM*.
Screening CCN1CCc2c(sc(NC(=O)c3cc4ccccc4cc3OC)c2C(N)=O)C1 returned AmpC detergent -11%, AmpC no deterg 148%, VACV Venus inh inconclusive and Vaccinia mCherry 14µM*.
Screening O=C(CCC(=O)Nc1ccc(Br)cc1)N/N=C/c1ccccc1O returned AmpC detergent -15%, AmpC no deterg -29%, VACV Venus inh inconclusive and Vaccinia mCherry 5.6µM*.
Screening CCCN1C(=O)c2cc(C(=O)O)ccc2C1O (stereo not drawn) returned AmpC detergent inconclusive, AmpC no deterg -1%, VACV Venus inh 2% and Vaccinia mCherry 10%.
For COCc1c(C(=O)NC2CCOC(C)(C)C2)cnn1-c1nccc(-c2cccs2)n1 (stereo not drawn) the results were VACV Venus inh 5% and Vaccinia mCherry -5%.
`CO[C@H]1[C@H](NC(=O)c2ccco2)c2ccccc2C12CCN(Cc1cccn1-c1ccccn1)CC2` gave VACV Venus inh -4% and Vaccinia mCherry -16%.
Screening Cc1ccc(S(=O)(=O)CCSc2n[nH]c(=O)n2-c2ccccc2)cc1 returned AmpC detergent 9%, AmpC no deterg -5%, VACV Venus inh 2µM* and Vaccinia mCherry 2µM*.
`COc1ccc(C(NC(C)=O)c2ccc3cccnc3c2O)cc1OC` (stereo not drawn) gave VACV Venus inh inconclusive and Vaccinia mCherry 7.9µM*.
For Cc1c(C(=O)N(C)Cc2cccc3ncccc23)cnn1-c1nccc(-c2ccccc2F)n1 the results were VACV Venus inh -14% and Vaccinia mCherry inactive.
`COC(=O)C1=C(C)N(Cc2ccccc2)C(=NCc2cccc(C(F)(F)F)c2)N[C@H]1c1cccc(F)c1` gave AmpC detergent -9%, AmpC no deterg 163%, VACV Venus inh 13µM* and Vaccinia mCherry inconclusive.
Screening COc1cccc(/C=N/NC(=O)c2cc(-c3cccn3C)n[nH]2)c1O returned AmpC detergent inconclusive, AmpC no deterg -16%, VACV Venus inh inconclusive and Vaccinia mCherry 4µM*.
Screening COc1cc(=O)n2c(c1C(=O)NCc1ccco1)CCN(Cc1cc3ccccc3[nH]1)CC2 returned VACV Venus inh -16% and Vaccinia mCherry inactive.
Cc1ccc(-n2c(C)cc(/C=C3\SC(=O)NC3=O)c2C)cc1 was read as AmpC detergent 2% and AmpC no deterg -38%.
Cc1ccc(S(=O)(=O)N2CCC(C(=O)N[C@@H](C)C(=O)Nc3ccc4c(c3)OCO4)CC2)cc1 was read as AmpC detergent 35µM* and AmpC no deterg 8%.
For CNc1c2cccc(C)c2nc2c(C(=O)NCCN(C)C)cccc12 the results were VACV Venus inh 2.2µM* and Vaccinia mCherry 2.2µM*.
`COc1ccccc1-c1ccnc(-n2ncc(C(=O)NCCc3cccnc3)c2C)n1` gave VACV Venus inh 4% and Vaccinia mCherry -12%.
For O=S1(=O)C=C(SCc2ccc(Cl)c(Cl)c2)Nc2ccccc21 the results were AmpC detergent 1%, AmpC no deterg 18µM* and VACV Venus inh inconclusive.
For CCCc1cc(=O)oc2cc(OCC(=O)Nc3ccc(S(N)(=O)=O)cc3)ccc12 the results were AmpC detergent 56µM* and AmpC no deterg 28µM*.
For CCC1C(=O)NCCN1Cc1ccc2c(c1)CN(Cc1cc(OC)ccc1OC)CCO2 (stereo not drawn) the results were VACV Venus inh 19% and Vaccinia mCherry 0%.
For c1ccc(N=Nc2ccccc2)cc1 the results were VACV Venus inh -12% and Vaccinia mCherry -13%.
Cc1ccc(NC(=O)CSc2ccc(-c3ccccn3)nn2)cc1 was read as AmpC detergent -2%, AmpC no deterg -25%, VACV Venus inh inconclusive and Vaccinia mCherry inconclusive.
NC(=S)N/N=C/c1ccc(C(F)(F)F)cc1 was read as AmpC detergent -10%, AmpC no deterg -20%, VACV Venus inh inconclusive and Vaccinia mCherry 1.8µM*.
O=C(NCC1CCC2(CCN(Cc3cc4ccccc4o3)CC2)O1)c1ccccc1 (stereo not drawn) was read as VACV Venus inh -1% and Vaccinia mCherry -5%.
`O=C(CSc1nnc(-c2ccccc2Br)o1)N1CCN(C(=O)c2ccco2)CC1` gave AmpC detergent inconclusive, AmpC no deterg 59%, VACV Venus inh inconclusive and Vaccinia mCherry 13µM*.
Screening COc1ccc(NC(=O)/C(Cl)=C(/Cl)S(=O)(=O)Cc2ccc(C)cc2)cn1 returned AmpC detergent inconclusive, AmpC no deterg -11% and VACV Venus inh 14µM*.
`Cc1ccc(NC(=O)c2nc[nH]c2C(=O)NCCCCCNC(=O)OC(C)(C)C)cc1` gave AmpC detergent 1%, AmpC no deterg 180%, VACV Venus inh inconclusive and Vaccinia mCherry -12%.
Screening C/C(=N\NC(=O)CSCc1ccccc1Cl)c1cccc(NC(=O)c2ccccc2)c1 returned AmpC detergent -5%, AmpC no deterg 22µM*, VACV Venus inh inconclusive and Vaccinia mCherry -16%.
For COc1ccc(NC(=O)c2nnn(Cc3ccc(Br)cc3F)c2N)c(OC)c1 the results were AmpC detergent -8%, VACV Venus inh -4% and Vaccinia mCherry -9%.
Screening O=C(COC(=O)Cc1ccccc1)Nc1cc(S(=O)(=O)N2CCCCC2)ccc1Cl returned AmpC detergent 0%, AmpC no deterg -23%, VACV Venus inh -12% and Vaccinia mCherry -4%.
`COc1cc(CN2CCCC(n3cc(C(=O)N4CCCCC4)nn3)C2)cc(OC)c1` (stereo not drawn) gave VACV Venus inh -28% and Vaccinia mCherry -26%.
For Cc1cccnc1Nc1nc(-c2ccccn2)cs1 the results were AmpC detergent inconclusive, AmpC no deterg -45%, VACV Venus inh 3.2µM* and Vaccinia mCherry 2.5µM*.
NC1=NC[C@H](Cc2ccccc2)N1CCCCC1CCCCC1 was read as AmpC detergent 0%, AmpC no deterg -12%, VACV Venus inh inconclusive and Vaccinia mCherry inconclusive.
